A selection: hits, their analogues and other compounds. The true share with any hit is near 3.5%.
FBW7 act: activators of human E3 ligase FBW7; Q969H0; AlphaScreen FBW7–phospho-cyclin E peptide binding, activator screen; normalized activity (activation), % at 26.1 µM; hit rate 0.13% among 650,000; AID 1259310; in the data active = normalized activity above about 1.9%;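 also: purified mutant Fbw7 with reduced substrate affinity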
Target sequence (Q969H0 whole entry, looked up): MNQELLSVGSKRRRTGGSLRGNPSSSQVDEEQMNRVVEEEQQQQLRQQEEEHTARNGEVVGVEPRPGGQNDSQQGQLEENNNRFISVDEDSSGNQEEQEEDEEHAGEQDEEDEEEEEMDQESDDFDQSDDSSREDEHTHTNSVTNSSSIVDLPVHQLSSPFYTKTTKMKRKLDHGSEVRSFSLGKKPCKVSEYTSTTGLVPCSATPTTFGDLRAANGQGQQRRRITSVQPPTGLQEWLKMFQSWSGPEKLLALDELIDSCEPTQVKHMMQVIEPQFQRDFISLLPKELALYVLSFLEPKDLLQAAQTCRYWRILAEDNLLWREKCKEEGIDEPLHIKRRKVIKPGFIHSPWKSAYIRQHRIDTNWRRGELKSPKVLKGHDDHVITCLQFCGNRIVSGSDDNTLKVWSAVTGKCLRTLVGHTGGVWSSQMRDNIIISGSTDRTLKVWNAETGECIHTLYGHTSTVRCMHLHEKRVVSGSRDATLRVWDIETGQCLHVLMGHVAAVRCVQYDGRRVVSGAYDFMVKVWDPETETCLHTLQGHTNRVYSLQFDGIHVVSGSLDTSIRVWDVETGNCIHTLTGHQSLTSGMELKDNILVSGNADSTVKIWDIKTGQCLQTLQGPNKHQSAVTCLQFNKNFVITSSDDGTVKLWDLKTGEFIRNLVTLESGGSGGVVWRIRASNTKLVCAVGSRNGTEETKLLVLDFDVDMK
TEAD-YAP block: TEAD-YAP interaction inhibition | HEK-TIYL cells, TEAD-Gal4/YAP UAS-luciferase luminescence | inhibition, % at 9.12 µM | hit rate 1.4% among 640,000; in the data active = inhibition above about 32%
GPR151 activ: activates the human receptor GPR151 | activation, % at 11.2 µM | hit rate 1% among 650,000 | AID 1508602 | Q8TDV0 | PathHunter beta-arrestin GPR151 cells, luminescence; in the data active = activation above about 4.9%
MITF primary: human MITF inhibition, primary screen. O75030. hit rate 0.91% among 650,000. AlphaScreen MITF homodimerization, bead proximity signal. inhibition, % at 2.6 µM; in the data active = inhibition above about 50%
GPR151 conf act: confirmation of human GPR151 activators. shares compounds with GPR151 activ. GPR151 PathHunter beta-arrestin cells, luminescence, 90 min; % of EA-reagent control over plate median. activation, % at 11.2 µM. 6,700 tested, under 10 active;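 active = mean percent activation across replicates above the confirmation screen cutoff of 4.91%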
GPR119 counter: GPR119 activation, counter-screen for GPR151 activators; shares compounds with GPR151 activ; GPR119 PathHunter beta-arrestin cells, luminescence, 90 min; 0 = compound-well median, 100 = enzyme-acceptor control; activation, % at 11.2 µM; hit rate 0.3% among 6,700;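 active = mean percent activation in the counterscreen above 29.09%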;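 also: counterscreen on off-target GPR119 to flag nonselective hits from the GPR151 activator screen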
Large screens that a line does not name were inactive (follow-up assays come after a bar, where shown); ! = a repeat was not active.

O=C(O)CCCCCn1c(SCC(=O)c2ccccc2)nc2ccsc2c1=O	GPR151 activ 6.5 | GPR151 conf act inactive | GPR119 counter inactive
O=C1C(C=NCc2ccncc2)=C(O)c2ccccc21	none
Cc1cccc(C(=O)NNC(=O)/C=C/C(=O)O)c1	GPR151 activ 9.2 | GPR151 conf act inactive | GPR119 counter inactive
FC(F)(F)c1cccc(CNc2ncnc3nc(Nc4ccc(N5CCOCC5)cc4)[nH]c23)c1	GPR151 activ 7.1 | GPR151 conf act inactive | GPR119 counter inactive
CCOC(=O)n1nc(Cc2ccncc2)c2ccccc2c1=O	GPR151 activ 5.2 | GPR151 conf act inactive | GPR119 counter inactive
Cc1cccc(C(=O)NNC(=O)C2CCCO2)c1 (stereo not drawn)	GPR151 activ 7.3 | GPR151 conf act inactive | GPR119 counter inactive
COC(CN1C(=O)C(=O)/C(=C(\O)c2ccccc2)C1c1ccccc1)OC (stereo not drawn)	none
CC(C)C(=O)NCCc1nnc2n1CCN(Cc1ccc3ccccc3c1)CC2	none
Cc1ccccc1CN1CCC(N2CCC(C(=O)N3CCCC3)CC2)CC1	none
O=C1CC(c2ccc(F)cc2)CC(O)=C1C=NCC1NCCc2ccccc21 (stereo not drawn)	none
COc1cc(CN2CCN(c3ccc([N+](=O)[O-])cc3)CC2)ccc1O	none
CCC1CCC2(CC1)SCC(=O)N2c1ccc(F)cc1 (stereo not drawn)	GPR151 activ 6.4 | GPR151 conf act inactive | GPR119 counter inactive
Cc1ccc2nc(Cl)c3cc(C(=O)N=C4NC(=O)CN4C)sc3c2c1	GPR151 activ 6.1 | GPR151 conf act inactive | GPR119 counter inactive
COc1cc(C2=N/C(=C\c3cccc(OC(C)=O)c3)C(=O)O2)cc(OC)c1OC	none
Cc1cccc(N2CCN(C(=O)c3cccnc3SCc3ccccc3Cl)CC2C)c1 (stereo not drawn)	GPR151 activ 6.8 | GPR151 conf act inactive | GPR119 counter inactive
COc1ccccc1/C=N/NC(=O)C(=O)Nc1ccccc1OC	none
COc1ccc(OC)c(C2/C(=C(\O)c3ccc(C)cc3)C(=O)C(=O)N2c2nc3ccccc3s2)c1 (stereo not drawn)	none
COc1ccc(Cn2c(O)c(C=Nc3ccc(OC)cc3OC)c3ccccc3c2=O)cc1	GPR151 activ 7.0 | GPR151 conf act inactive | GPR119 counter inactive
COCCn1c(=NC(=O)CN2C(=O)CCC2=O)sc2cc(Br)ccc21	none
CCc1cccc2c1N=C/C2=C\c1c(O)n(Cc2ccccc2)c(=O)[nH]c1=O	none
CC(C)c1ccc(CN(C(=O)c2cc3ccccc3oc2=O)C2CCS(=O)(=O)C2)cc1 (stereo not drawn)	GPR151 activ 5.6 | GPR151 conf act inactive | GPR119 counter inactive
COc1ccc(C2(O)CN(c3cc(OC)ccc3OC)C3=[N+]2CCCS3)cc1 (stereo not drawn)	none
COc1ccc(C(C)=O)cc1CC1(C)C(=O)Nc2ccccc21 (stereo not drawn)	none
Cc1c(C(=O)OCC(C)C)[nH]c2c1C(=O)CCC2	none
NC(=O)C1(N2CCCCC2)CCN(C(=O)NC2CCCCC2)CC1	GPR151 activ 5.4 | GPR151 conf act inactive | GPR119 counter inactive
Nn1c(O)c(C2=c3cc(F)ccc3=NC2=O)sc1=S	GPR151 activ 6.0 | GPR151 conf act inactive | GPR119 counter inactive
O=c1[nH]c(N/N=C/c2cc([N+](=O)[O-])ccc2O)nnc1Cc1ccccc1	GPR151 activ 6.2 | GPR151 conf act inactive | GPR119 counter inactive
CCc1cccc(S(=O)(=O)Nc2ccc([N+](=O)[O-])cc2C)c1	none
O=c1cc(-c2ccc3c(c2)OCCO3)oc2c1ccc1ccccc12	none
O=C(c1ccccc1)N1CCN(C(=O)c2cc3c(s2)CCCCC3)CC1	none
CC(=O)Nc1ccc(NC(=O)c2cccc(N3CCCC3CO)n2)cc1 (stereo not drawn)	GPR151 activ 5.6 | GPR151 conf act inactive | GPR119 counter inactive
CC(NS(C)(=O)=O)c1ccccc1 (stereo not drawn)	GPR151 activ 6.3 | GPR151 conf act inactive | GPR119 counter inactive
Cc1onc(-c2ccccc2Cl)c1C(=O)Nc1cccc(C(=O)O)c1	none
